EWS-Fli block – inhibitors of EWS/Fli oncoprotein transcriptional activity; A673 NR0B1-luciferase reporter, viability-normalised; actives 0.67% (n = 350,000); AID 651661; inhibition, % at 12.6 µM;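 active = mean inhibition of at least 50% after viability correction, with every replicate also passing that limit; inconclusive = mean reaches 50% but only one of two replicates passes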;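 also: firefly luciferase signal divided by Alamar Blue viability fluorescence both relative to DMSO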
Wnt act – Wnt/beta-catenin pathway activation. actives 1.2% (n = 300,000). Wnt/beta-catenin reporter cell assay, activator, plate reader. activation, % at 9.35 µM; in the data active = activation above about 30%, passing the limit was not always enough; inconclusive = no clear call, values can overlap the other calls;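 also: 0% = neutral control wells and 100% = positive control wells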
esBAF inh – blocks esBAF chromatin remodeling in mouse ES cells; Bmi1-luciferase knock-in reporter, 24 h; 100% = twice the neutral-well signal; reporter increase, % at 12.5 µM; actives 2% (n = 350,000); in the data active = activation above about 40%; inconclusive = no clear call, values can overlap the other calls;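 also: 0% = median of the plate's neutral control wells and 100% = double that signal; a rise in the Bmi1 reporter signal indicates esBAF inhibition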
MITF act – MITF TRPM1 promoter activation in melanoma cells; actives 0.75% (n = 300,000); activation, % at 12.5 µM; SK-MEL-5 TRPM1-promoter luciferase, 24 h; % of positive control, neutral wells = 0;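 active = mean activation of at least 80% with every replicate also reaching 80%; inconclusive = mean reaches 80% but some replicate falls short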;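 also: 0% = neutral control wells and 100% = parthenolide positive control wells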
TRPM1 prom inh – reduces MITF-dependent TRPM1 promoter luciferase signal; SK-MEL-5 TRPM1 promoter luciferase, 24 h; inhibition, % at 12.5 µM; actives 0.83% (n = 330,000); AID 488899;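 active = mean inhibition across replicates of 60% or more, whatever share of single replicates reaches that level; inconclusive = some that reach 60%, reason not given; inactive = mean inhibition across replicates below 60%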
PAX8 reporter – lowers PAX8-driven luciferase in RMG-I cells; RMG-I TPO-luciferase reporter, SteadyGlo, 24 h; AID 652154; inhibition, % at 12.6 µM; actives 1.2% (n = 360,000);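 active = mean replicate inhibition at least 60% with every replicate also reaching 60%; inconclusive = only one of the two criteria is met; inactive = mean below 60% and not all replicates reaching 60%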;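 also: luciferase light reporting Pax8 driven TPO promoter activity; plate controls were median of neutral control wells for no effect and mitoxantrone controls for full effect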
The depositor's hits bear a star; ? = inconclusive; / = no result given; ! = not confirmed by another sample. Sampled rows, rich in hits. Any-hit rate of the full collection: about 4%.

SMILES	EWS-Fli block	Wnt act	esBAF inh	MITF act	TRPM1 prom inh	PAX8 reporter
Cc1ccc(-c2nn(-c3ccccc3)cc2C=O)o1	-19.2	45.5*	?	22.3	-18.7	-122.4
CCCCCC(CC(=O)NO)C(=O)NC(C(=O)N1CCCC1CO)C(C)C (stereo not drawn)	-9.6	-2.3	8.3	0.3	-1.4	90.1*
CO[C@@H]1CN(C)C(=O)c2ccc(NC(=O)c3cccc(F)c3)cc2OC[C@H](C)N(CC2CC2)C[C@@H]1C	-5.5	/	4.8	/	/	-2.6
CC(C)NC(=O)N1CC(=O)N2[C@H](CO)[C@@H](c3ccc(/C=C/c4ccccc4)cc3)[C@H]2C1	1.0	/	/	/	/	37.5
COc1ccc(C(=O)COC(=O)c2cccc(-n3cnnn3)c2)c(OC)c1	-56.9	18.1	56.1*	92.1*	-83.9	/
CN1c2ccc(-c3ccccc3)cc2[C@@H]2[C@@H](CCN2C(=O)NC2CCCCC2)[C@@H]1CO	4.2	/	/	/	/	81.3*
CCN1CCN(Cc2ccc(NC(=O)c3ccc(C)c(NC(=O)C(=O)c4c[nH]c5ccccc45)c3)cc2C(F)(F)F)CC1	58.5*!	-3.2	-86.1	-81.7	82.4*	101.1*
O=C(Nc1ccccc1F)c1ccc([N+](=O)[O-])s1	11.5	12.4	/	-32.6	33.0	9.8
Cc1cnn(C(=S)NCc2ccc(Cl)cc2)c1	/	-1.6	/	/	/	/
CC(C)C1C(C#N)=C(N)Oc2n[nH]c(-c3ccccc3)c21 (stereo not drawn)	/	0.7	-6.5	/	10.0	/
CCCC(=O)Nc1ccc2c(c1)C(=O)N(C)[C@H]1CC[C@H](CC(=O)NCc3ccccc3)O[C@@H]1CO2	3.6	/	-1.7	/	/	-3.9
C[C@@H]1CCCCO[C@@H](CN(C)C(=O)c2ccccc2)[C@H](C)CN([C@H](C)CO)C(=O)c2cc(NC(=O)Nc3ccc4c(c3)OCO4)ccc2O1	12.1	/	4.1	/	/	5.0
O=C(C[C@@H]1C[C@H]2c3cc(NC(=O)C4CCOCC4)ccc3O[C@H]2[C@@H](CO)O1)NCc1ccc(Oc2ccccc2)cc1	-7.2	/	-0.4	/	/	-6.4
CNC[C@@H]1OCCCC[C@H](C)Oc2ccc(NC(=O)Nc3ccc4c(c3)OCO4)cc2C(=O)N([C@H](C)CO)C[C@H]1C	-8.2	/	-0.9	/	/	-13.8
O=C(Nc1ccc2c(c1)OCCO2)c1cccc(C(=O)Nc2ccc3c(c2)OCCO3)c1	-121.8	19.0	25.0	40.8	-39.6	-42.9
C[C@@H]1CCCCO[C@H](CN(C)S(=O)(=O)c2ccccc2)[C@H](C)CN([C@H](C)CO)C(=O)c2cc(NS(C)(=O)=O)ccc2O1	-2.5	/	1.8	/	/	5.0
Clc1ccc(OCc2noc(-c3ccsc3)n2)c(Cl)c1	-104.5	64.7*	64.0*	/	-106.1	-156.9
CC(=O)N1CC2(CC(c3ccccc3F)=NO2)CN1c1ccc(Cl)cc1 (stereo not drawn)	-70.7	-2.1	55.5*	/	/	-84.6
C[C@@H]1CN([C@@H](C)CO)C(=O)c2cc(NC(=O)Nc3ccc(F)cc3)ccc2O[C@@H](C)CCCCO[C@H]1CN(C)Cc1ccccc1	8.5	/	-0.6	/	/	44.8
CC(C)(C)N1CC(COc2ccccc2)OC1=O (stereo not drawn)	/	9.8	61.7*	/	-14.3	-26.5
Cc1cccnc1NC(=S)NC(=O)c1cccs1	-98.6	34.4*	14.7	33.3	-34.8	/
CS(=O)(=O)N1CCN(c2ccc(NC(=O)c3ccc([N+](=O)[O-])o3)cc2)CC1	42.8	-6.0	26.7	-74.5	74.8*	70.8*
C[C@@H]1CN([C@H](C)CO)C(=O)c2cc(C3=CCCCC3)cnc2O[C@H]1CN(C)Cc1ccccc1	1.9	/	0.1	/	/	/
Nc1nc(COC(=O)c2ccco2)nc(Nc2ccccc2)n1	-86.6	10.2	47.8*	/	/	-76.3
Fc1ccc(N2CCN(Cc3ccccn3)CC2)cc1	-13.2	40.1*	/	-6.6	8.8	-12.9
COc1cccc(CNC(=O)C[C@@H]2C=C[C@H](NC(=O)C3CCOCC3)[C@@H](CO)O2)c1	1.4	/	0.4	/	/	-11.4
Cn1cccc1C(=O)NC(=O)COC(=O)c1ccc(S(C)(=O)=O)c([N+](=O)[O-])c1	/	/	0.1	-84.9	85.8*	/
CO[C@H]1CN(C)C(=O)c2cc(NS(=O)(=O)c3ccc(Cl)cc3)ccc2OC[C@H](C)NC[C@H]1C	-4.3	/	-0.2	/	/	2.4
Cc1ccc(-c2nc3ccccc3o2)cc1NC(=S)NC(=O)/C=C/c1ccco1	/	2.6	16.1	-9.3	9.6	/

Screening results deposited in PubChem by Broad Institute.
